Screens as filed in PubChem BioAssay.
G9a inh – blocks human histone lysine methyltransferase G9a | 8.8% of 350,000 active | Potency, µM (top dose mostly 102 µM), for the others: at the highest dose activity, negative = inhibition, actives largely listed as inhibitors | Q96KQ7 | G9a H3K9 monomethylation, AlphaScreen, 2 h | AID 504332; further: on the % scale 0 is the no-effect control and ±100 the full control effect; nearly all actives have a fitted effect of over 75% in size
Target sequence (Q96KQ7 913-1193 limits assumed): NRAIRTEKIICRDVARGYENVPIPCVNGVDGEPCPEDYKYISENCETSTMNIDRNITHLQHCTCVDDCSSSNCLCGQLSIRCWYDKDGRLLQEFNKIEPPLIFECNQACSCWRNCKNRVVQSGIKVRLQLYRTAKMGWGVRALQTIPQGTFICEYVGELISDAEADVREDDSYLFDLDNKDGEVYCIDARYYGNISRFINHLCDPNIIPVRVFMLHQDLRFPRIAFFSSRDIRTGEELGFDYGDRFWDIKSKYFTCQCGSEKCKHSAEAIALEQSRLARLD
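Step 1: enzyme (final 20 nM) with compound, 15 min RT. Step 2: substrate peptide 500 nM and SAM 20 uM, 2 h RT. Step 3: anti-H3K9me1 antibody and AlphaScreen beads, 10 min, then plate read.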
JMJD2A Tudor inh – inhibitors of human JMJD2A Tudor domain; AlphaScreen JMJD2A-Tudor / H3K4me3 peptide binding; 4.4% of 390,000 active; O75164; AID 504339; Potency, µM (highest dose often 114 µM), without a hit: at the top dose activity change, negative = inhibition, usual class: inhibitors; further: on the % scale 0 is the no-effect control and ±100 the full control effect; nearly all actives have a fitted effect of over 50% in size
BAZ2B inh – blocks human BAZ2B | Potency, µM (titrated, usually from 114 µM), without a hit: at the highest dose activity change, negative = inhibition, most hits filed as inhibitors | Q9UIF8 | 4.4% of 360,000 active | AlphaScreen BAZ2B-H3K14Ac peptide displacement | AID 504333; further: on the % scale 0 is the no-effect control and ±100 the full control effect; nearly all actives have a fitted effect of over 60% in size
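Complex of BAZ2B and biotin-H3K14Ac (50 nM apiece) forms over 30 min at RT, then faces library compounds up to 110 uM for another 30 min; AlphaScreen beads added, 20 min dark incubation, luminescence read.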
HP1b chromo inh – blocks HP1-beta chromodomain binding to methylated histone tails; AlphaScreen HP1-beta / biotin-H3K9me3 peptide binding; Potency, µM (top dose mostly 114 µM), for inactives: top-dose activity change, negative = inhibition, usual class: inhibitors; 0.56% of 390,000 active; AID 540317; further: nearly all actives have a fitted effect of over 70% in size
Target sequence (P83916 whole entry, looked up): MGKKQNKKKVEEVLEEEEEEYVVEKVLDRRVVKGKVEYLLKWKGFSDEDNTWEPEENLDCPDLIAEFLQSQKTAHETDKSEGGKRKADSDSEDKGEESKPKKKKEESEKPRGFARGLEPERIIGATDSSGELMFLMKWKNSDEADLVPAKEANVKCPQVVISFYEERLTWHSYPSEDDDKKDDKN
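Compound inhibition of the preformed complex between 50 nM HP1-beta and 50 nM biotinylated H3K9me3 peptide was read by AlphaScreen. Buffer was PBS pH 7.4 with 0.01% Tween-20. Incubations ran 30 min at room temperature, with 10 ug/mL donor/acceptor beads.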
Sfp PPTase inh – blocks B. subtilis Sfp PPTase activity; Q9F4F7; Biochemical Sfp PPTase activity, qHTS; Potency, µM, for inactives: largest response in the series, negative = inhibition, actives largely listed as inhibitors; 3.5% of 310,000 active;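 further: the enzyme is Sfp with the accession as filed and its product quenches rhodamine fluorescence; 0% = enzyme reaction without inhibitor and -100% = no enzyme wells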
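Reaction rates are the 30-min fluorescence difference (ex 525, em 598 nm) in wells containing 15 nM Sfp, 5 uM rhodamine-CoA and 12.5 uM BHQ-2-YbbR at pH 7.6 with 10 mM MgCl2.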
PLK1 PBD block – inhibitors of human PLK1 polo-box domain binding; Plk1 PBD binding of FITC phosphopeptide, fluorescence polarization; P53350; Potency, µM, for inactives: max response, negative = inhibition, actives largely listed as inhibitors; AID 720504; 2.8% of 360,000 active; further: series mostly up to about 57 µM; on the % scale 0 is the no-effect control and ±100 the full control effect; nearly all actives have a fitted effect of over 65% in size
Starred values were filed as active, the others as inactive; ? = inconclusive; · = not tested or not shown; [ ] = another dose, or the depositor's remark. Rows were chosen to be rich in hits. Some 12% of all compounds tested hit in one or more screens of this group. The call rests on the fitted dose curve; in most records, active means well fitted curve in the direction sought with a large enough effect; inconclusive means small, poorly fitted or top-dose-only effect, or another doubt; inactive means no such curve, though single readings can be large; an effect the other way counts as inactive or inconclusive. Potency means the concentration at half of the fitted maximal effect.

SMILES	G9a inh	JMJD2A Tudor inh	BAZ2B inh	HP1b chromo inh	Sfp PPTase inh	PLK1 PBD block
Cc1cc(C)nc(SCc2ccc(C(=O)N/N=C/c3ccco3)cc2)n1	40µM*	-28%	?	14%	?	-14%
Cc1onc(-c2ccccc2Cl)c1C(=O)NCc1nc(-c2ccccc2)no1	?	-6%	5%	38%	89µM*	-2%
O=C(NCCCc1cnc[nH]1)NCCCN(Cc1ccc(Cl)cc1)c1ccc(Br)cn1	·	45µM*	·	?	·	·
O=C(NNC(=S)Nc1ccccc1)c1cccnc1	56µM*	-12%	-23%	38%	5%	-6%
Cc1ccc(CC(=O)N(C)CC(=O)Nc2ccc(N3CCOCC3)cc2)cc1C	14µM*	-15%	-29%	23%	·	-9%
NCCNC(=O)Cn1c(=O)c2c3c(sc2n(Cc2ccccc2)c1=O)CCCC3	-31%[2.33 µM]	-26%	?	-13%	-13%	-5%
Cc1c(Cl)c(-c2n[nH]c(=S)n2-c2ccccc2)nn1C	8.9µM*	4.5µM*	2%	28%	?	2%
COc1ccc(Cc2nnc(NS(=O)(=O)c3ccc([N+](=O)[O-])cc3)s2)cc1	40µM*	-34%	?	-31%	-15%	30µM*
CCOC(=O)c1c(-c2ccccc2)csc1NC(=O)c1cc(-c2ccc(Br)cc2)on1	6.3µM*	-6%	-27%	?	·	·
COc1ccccc1/C=C/C(=O)OCC(=O)Nc1cc(C(F)(F)F)ccc1N1CCOCC1	15%	-2%	1%	16%	6%	-10%
Cc1cc(C)c(C)c(S(=O)(=O)ON2C(=O)c3ccccc3C2=O)c1C	7.9µM*	89µM*	-39%	-32%	22µM*	6.7µM*
O=C(c1ccncc1)N1CCC[C@@]2(CCN(c3cccc(-c4ccccc4)c3)C2)C1	-15%[12.7 µM]	·	·	·	-15%	·
O=Cc1ccc(N2N=C(c3ccccc3)CC2c2ccccc2)cc1 (stereo unspecified)	264%	142%	83%	215%	-11%	2%
CC(=O)Nc1c(C)nn(-c2ccccc2)c1N1CCC(C(=O)Nc2ccc(F)cc2Cl)CC1	1%[59 µM]	9%	1%	29%[57 µM]	·	·
Cn1c2c(c(=O)n(C)c1=O)C(CC(=O)Nc1ccccc1)C(=O)N2 (stereo unspecified)	-22%[59 µM]	-2%	10%	14%	31%	-7%
Cc1cc(C)c2sc(N(Cc3cccnc3)C(=O)CCS(=O)(=O)c3ccccc3)nc2c1	18%[59 µM]	-14%	-9%	19%	·	·
Cc1cc(NC(=S)N(CCN2CCCCC2)Cc2ccco2)ccc1Cl	40µM*	-22%	?	4%	-70%	-18%
C=CCOc1ccccc1CN1CCC(Cc2ccccc2)CC1	·	3.2µM*	?	?	-16%	5%
CCSc1oc(-c2cccs2)nc1S(=O)(=O)c1ccccc1	?	40µM*	-3%	?	?	?
CCOc1ccc(Cl)cc1-c1cc(C(=O)NCCOC)[nH]n1	·	·	·	·	·	-3%
Cc1cccc(C2c3[nH]c4ccccc4c3CCN2C(=O)c2cc3c([nH]c2=O)CCCC3)n1 (stereo unspecified)	-8%[12.7 µM]	?	45µM*	-10%	2%	-3%
O=C(Oc1c(Cl)cc(Cl)c2cccnc12)N1CCOCC1	4%[12.7 µM]	-9%	8%	11%	25%	-10%
CCOC1=NC(=C(c2ccccc2)c2ccccc2)OC1=O	·	25µM*	·	-28%	·	-18%
COC(=O)c1ccc(C(NC(=O)OCc2ccccc2)/C(C)=C/[C@@H](C)C(=O)NCc2cc(F)cc(F)c2)cc1 (stereo partly specified)	·	·	·	·	19%	·
O=C(Nc1ccccc1)Nc1ccc(Br)c(Cl)c1	21%[59 µM]	5%	-2%	37%	28%	5%
COc1cc(Cl)cc(/C=N\NC(=O)c2ccc3c(c2)OCO3)c1O	·	·	·	·	·	-24%
